The values below come from PubChem BioAssay.

Activity calls are given as the source filed them.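 The calls were made as follows, unless noted: active = visual image review flags a hit and inhibition of aggregation exceeds 20%; inconclusive = visual hit but inhibition at or below 20%; inactive = no hit on visual image review.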

Assay [1] is described as follows: inhibitors of TNFa-induced NFkB p65 translocation, primary screen, imaging, HUVEC, MLSMR starter and 10KST1 sets (AID 438;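 active = inhibition above 20% together with a positive visual image hit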;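 also: compound added about 3h40 before a 20 min TNFalpha stimulation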;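 as to inhibition: signal is the nuclear over cytoplasmic p65 intensity ratio per well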). Conditions: HUVEC TNFa-induced p65 nuclear translocation; cell count: measured here: nuclei count (cytotoxicity indicator), at 2.08 µM; inhibition: at 2 µM, stronger effect = higher value, 0% TNFa-plus-vehicle, 100% no-TNFa wells.
A short description of assay [2]: inhibitors of mutant huntingtin aggregation, primary screen, imaging, exon1htt(103Q)mCFP cells, high-content imaging (AID 483).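 Also: compound exposure lasted 3 days before fixation.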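 As to nuclei count: percent of the per-plate median nuclei count of sample wells.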 The conditions noted are these: exon1htt(103Q)mCFP cell line, aggregate imaging, at 2 µM; inhibition of aggregation: stronger effect = higher value; nuclei count: measured here: cell count, toxicity.
Assay [3] in a line: inhibitors of E-selectin induction by TNFa, primary screen, imaging, HUVEC, immunofluorescence, MLSMR starter and 10KST1 sets (AID 487;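 active = visually confirmed hit in the image check and inhibition above 20%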;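 as to inhibition: signal is fraction of cell area covered by stained E-selectin grains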;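 as to nuclei count: 100% = median nuclei count of all wells on the same plate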). The conditions noted are these: HUVEC TNFalpha-induced E-selectin immunofluorescence imaging, at 2 µM; inhibition: stronger effect = higher value; nuclei count: measured here: cell number, toxicity.
The target of assay [4] is Voltage-gated potassium channel subunit beta-2 (Rattus norvegicus) (UniProt P62483). The assay is described as follows: KvBeta enzyme negative modulators, primary screen, biochemical, NADPH fluorescence (AID 622;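 active = fluorescence slope higher than the sample average by over 3 SD, cut at about -0.22 in these data, passing the limit was not always enough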;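 also: slope of raw intensity against log time taken from 70 to 1610 s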). Conditions: recombinant KvBeta, 4-cyanobenzaldehyde reduction, at 10 µM, stronger effect = higher value.
Sequence of Voltage-gated potassium channel subunit beta-2 (Rattus norvegicus) (P62483 whole entry, looked up): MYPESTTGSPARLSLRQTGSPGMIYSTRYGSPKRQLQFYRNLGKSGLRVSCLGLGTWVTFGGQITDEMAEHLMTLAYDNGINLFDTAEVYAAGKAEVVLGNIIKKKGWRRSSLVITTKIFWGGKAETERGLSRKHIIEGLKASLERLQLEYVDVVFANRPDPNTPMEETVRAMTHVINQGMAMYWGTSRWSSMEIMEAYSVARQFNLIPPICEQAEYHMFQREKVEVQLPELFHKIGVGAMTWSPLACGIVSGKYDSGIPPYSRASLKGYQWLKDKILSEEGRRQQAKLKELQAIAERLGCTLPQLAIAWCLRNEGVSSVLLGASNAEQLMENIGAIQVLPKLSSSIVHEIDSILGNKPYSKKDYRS
Assay [5] shares this target. The assay is described as follows: KvBeta positive modulators, primary screen, biochemical, NADPH fluorescence (AID 623;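 active = NADPH fluorescence slope more negative than the mean of all samples by about 3 SD, 99.7% confidence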;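 also: fluorescence intensity change per second fitted from 20 to 320 s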). The conditions noted are these: Recombinant KvBeta, NADPH fluorescence decrease slope, 10 min; at 10 µM; stronger effect = lower value.
Assay [6] deals with Alpha-2C adrenergic receptor (Homo sapiens) (UniProt P18825). Nature of the assay: modulators of alpha2C/GIRK thallium flux, primary screen, cell-based, HEK293 alpha2C/GIRK1/2 (AID 624;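 active = fluorescence slope after compound addition differing from the mean of all screened samples at 99.7% confidence, in either direction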;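 also: slope of fluorescence ratio to pre-addition baseline per second over 15 to 24 s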). The conditions noted are these: thallium flux BTC fluorescence, at 10 µM, actives lie on both sides.
Sequence of Alpha-2C adrenergic receptor (Homo sapiens) (P18825 whole entry, looked up): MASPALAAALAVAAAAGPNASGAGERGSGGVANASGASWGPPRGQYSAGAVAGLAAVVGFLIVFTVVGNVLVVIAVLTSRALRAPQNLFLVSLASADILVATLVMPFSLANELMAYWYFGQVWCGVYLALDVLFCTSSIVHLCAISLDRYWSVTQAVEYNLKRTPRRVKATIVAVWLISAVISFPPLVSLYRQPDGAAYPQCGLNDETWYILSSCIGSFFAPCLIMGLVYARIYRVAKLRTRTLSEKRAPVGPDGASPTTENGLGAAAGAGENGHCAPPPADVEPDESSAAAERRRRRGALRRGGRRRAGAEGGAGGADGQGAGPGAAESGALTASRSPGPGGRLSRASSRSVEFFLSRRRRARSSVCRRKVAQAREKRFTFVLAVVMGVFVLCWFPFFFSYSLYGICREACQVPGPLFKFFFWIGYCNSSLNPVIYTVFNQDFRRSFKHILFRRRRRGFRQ
Assay [7] in a line: inhibitors of Sendai virus-induced IRF3 signaling, primary screen, TLR/RLR signaling modifier project, cell-based, Sendai virus stimulus, luciferase, 10K MLSCN set (AID 602276;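 active = inhibition at or above 50% at 10 µM; inactive = inhibition below 50%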;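 also: firefly luciferase from ISG56 promoter only with Renilla not read in this screen; 0% = Sendai virus plus DMSO and 100% = medium plus DMSO without virus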). Conditions: HEK293 RL24 IRF3 luciferase reporter, at 10 µM, stronger effect = higher value.
A short description of assay [8]: inhibitors of poly I:C-induced TLR3 signaling, primary screen, cell-based, poly I:C stimulus, luciferase, 10K MLSCN set (AID 602277;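 active = inhibition of the reporter signal at or above 50%; inactive = inhibition below 50%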). Conditions: HEK293-TLR3 RL24 IRF3 luciferase reporter, at 10 µM, stronger effect = higher value. A general note: Reporter assays use an easily measured gene product as a stand-in for the process of interest.

For orientation: inhibition means the relative decrease from the control value, in per cent.

In the case of `O=c1[nH]c2cc3c(cc2cc1C(c1nnnn1C1CCCCC1)N1CCSCC1)OCCO3` (stereo not drawn), in assay [1], the cell count was determined as 479. The inhibition in assay [1] was 0% (inactive); in assay [3], -10% (inactive); in assay [7], -11.4% (inactive); in assay [8], -7.01% (inactive). Further, the inhibition of aggregation in assay [2] is -12.4% (inactive). For the same compound, the nuclei count was determined as 106% in assay [2] and 96.7% in assay [3]. For the same compound, the fluorescence slope in assay [4] was -0.313 (inactive). In addition, the NADPH fluorescence slope in assay [5] was -3.2e-05 (inactive). For the same compound, the slope in assay [6] is 0.00532 (inactive).

Take `O=C(CSCc1cccc(F)c1)N1CCN(c2ccccc2)CC1`: in assay [1], the cell count was 545. Further, the inhibition is -14.3% (inactive) in assay [1], -66.2% (inactive) in assay [3], -32.3% (inactive) in assay [7] and -145% (inactive) in assay [8]. The inhibition of aggregation in assay [2] was 33.7% (inactive). For the same compound, the values for the nuclei count in assay [2] and in assay [3] were 68.7% and 123%, respectively. Also, the fluorescence slope in assay [4] is -0.398 (inactive). Moreover, the NADPH fluorescence slope in assay [5] is -5.3e-05 (inactive). Besides, the slope in assay [6] was 0.00288 (inactive).

Consider `CCOC(=O)c1c(NC(=O)c2cccs2)sc2c1CCN(C(=O)OCC)C2`, for which the cell count in assay [1] was 416. Besides, the inhibition was -2% (inactive) in assay [1], 14.8% (inactive) in assay [3], 10.1% (inactive) in assay [7] and -1.84% (inactive) in assay [8]. For the same compound, in assay [2], the inhibition of aggregation is -6.8% (inactive). In addition, the nuclei count is 99.7% in assay [2] and 115% in assay [3]. In addition, the fluorescence slope in assay [4] was -0.192 (active). Further, the NADPH fluorescence slope in assay [5] was -6.6e-05 (inactive). Moreover, the slope in assay [6] is 0.0082 (inactive).

Consider `O=C(Nc1ccccc1)c1cccc(N2CCCC2=O)c1`, for which the cell count in assay [1] amounted to 363. Also, the inhibition is -6.9% (inactive) in assay [1], -74.1% (inactive) in assay [3], -43.5% (inactive) in assay [7] and -128% (inactive) in assay [8]. Besides, in assay [2], the inhibition of aggregation is -3.4% (inactive). Also, the nuclei count in assay [2] turned out to be 101%; in assay [3], 88%. In addition, in assay [4], the fluorescence slope was -0.457 (inactive). Further, in assay [5], the NADPH fluorescence slope was 3.8e-05 (inactive). Moreover, in assay [6], the slope is 0.00552 (inactive).

As to `CCOC(=O)c1ccccc1NC(=O)c1c(O)c2ccccc2n(CC)c1=O`, the cell count in assay [1] was 649. In addition, the inhibition in assay [1] was -12.8% (inactive); in assay [3], 20.2% (inactive); in assay [7], -2.85% (inactive); in assay [8], 9.26% (inactive). The inhibition of aggregation in assay [2] is -35.3% (inactive). Also, the nuclei count is 101% in assay [2] and 120% in assay [3]. Moreover, the fluorescence slope in assay [4] was -0.489 (inactive). The NADPH fluorescence slope in assay [5] was -0.000195 (inactive). Also, in assay [6], the slope is 0.00747 (inactive).

As for `Cc1ccc(S(=O)(=O)N2CCCC(C(=O)NC3=NCCS3)C2)cc1` (stereo not drawn), the cell count in assay [1] was determined as 306. Moreover, the inhibition was 7.4% (inactive) in assay [1], -27.5% (inactive) in assay [3], 14.7% (inactive) in assay [7] and 13.5% (inactive) in assay [8]. For the same compound, in assay [2], the inhibition of aggregation is -0.7% (inactive). In addition, the nuclei count in assay [2] amounted to 111%; in assay [3], 106%. Moreover, the fluorescence slope in assay [4] is -0.601 (inactive). Moreover, the NADPH fluorescence slope in assay [5] was -3.9e-05 (inactive). For the same compound, the slope in assay [6] is 0.00373 (inactive).

With `CC1(C)CN=C(N2CCN(c3ncnc4sc5c(c34)CCCC5)CC2)S1`, in assay [1], the cell count turned out to be 395. The inhibition is 4.1% (inactive) in assay [1], -28.7% (inactive) in assay [3], 6.95% (inactive) in assay [7] and 5.35% (inactive) in assay [8]. The inhibition of aggregation in assay [2] was -0.4% (inactive). Besides, the nuclei count in assay [2] came out at 80.5%; in assay [3] it was 113%. The fluorescence slope in assay [4] was -0.379 (inactive). Besides, in assay [5], the NADPH fluorescence slope was -4.9e-05 (inactive). For the same compound, in assay [6], the slope is 0.0035 (inactive).

Take `CCCn1c(SCC(=O)N2CCc3ccccc3C2)nc2c1c(=O)n(C)c(=O)n2C`: in assay [1], the cell count was found to be 430. The inhibition is -9.2% (inactive) in assay [1], -47.7% (inactive) in assay [3], 2.01% (inactive) in assay [7] and -39% (inactive) in assay [8]. Besides, in assay [2], the inhibition of aggregation is -13.1% (inactive). For the same compound, the nuclei count came to 115% in assay [2] and 117% in assay [3]. Also, in assay [4], the fluorescence slope was -0.303 (inactive). Besides, the NADPH fluorescence slope in assay [5] is 8.7e-06 (inactive). Moreover, the slope in assay [6] was 0.00547 (inactive).

As to `O=C(CN(Cc1cccs1)C(=O)CNS(=O)(=O)c1ccccc1)NCc1ccco1`, in assay [1], the cell count is 473. The inhibition was -4.2% (inactive) in assay [1], -65.9% (inactive) in assay [3], -8.34% (inactive) in assay [7] and -2.97% (inactive) in assay [8]. Besides, the inhibition of aggregation in assay [2] was -5% (inactive). For the same compound, the nuclei count in assay [2] stood at 104%; in assay [3] it was 98.5%. The fluorescence slope in assay [4] is -0.594 (inactive). For the same compound, the NADPH fluorescence slope in assay [5] is 3.8e-05 (inactive). For the same compound, in assay [6], the slope is 0.00631 (inactive).

With `Cc1ccc(C(=O)OCC(=O)Nc2ccc3c(c2)OCO3)o1`, the cell count in assay [1] was 429. Further, the inhibition in assay [1] is 14.6% (inactive); in assay [3], 8.1% (inactive); in assay [7], -15.7% (inactive); in assay [8], -12.9% (inactive). Besides, the inhibition of aggregation in assay [2] was 17.6% (inactive). The figures for the nuclei count in assay [2] and in assay [3] were 99.5% and 112%, respectively. Besides, the fluorescence slope in assay [4] was -0.595 (inactive). Moreover, the NADPH fluorescence slope in assay [5] was -5.5e-05 (inactive). In addition, the slope in assay [6] is 0.00785 (inactive).

With `CC(NC(=O)c1ccco1)c1ccc2c(c1)OCCO2` (stereo not drawn), the cell count in assay [1] is 418. The inhibition in assay [1] is 9.3% (inactive); in assay [3], -95% (inactive); in assay [7], 9.46% (inactive); in assay [8] it was 15.1% (inactive). The inhibition of aggregation in assay [2] was 10% (inactive). Also, the figures for the nuclei count in assay [2] and in assay [3] were 89.2% and 105%, respectively. The fluorescence slope in assay [4] is -0.431 (inactive). The NADPH fluorescence slope in assay [5] is -2.6e-05 (inactive). Besides, in assay [6], the slope was 0.00638 (inactive).

For the compound `O=C(NCC1CCCO1)c1cccc(N2C(=O)C3C4C=CC(C4)C3C2=O)c1` (stereo not drawn), in assay [1], the cell count was determined as 628. Also, the inhibition is 8.8% (inactive) in assay [1], -16.1% (inactive) in assay [3], 8.37% (inactive) in assay [7] and 10.8% (inactive) in assay [8]. Also, the inhibition of aggregation in assay [2] is 0% (inactive). For the same compound, the nuclei count in assay [2] turned out to be 101%; in assay [3], 118%. In addition, in assay [4], the fluorescence slope is -0.42 (inactive). For the same compound, the NADPH fluorescence slope in assay [5] was -4e-05 (inactive). Besides, the slope in assay [6] was 0.00583 (inactive).

For the compound `O=C(O)C1CC=CCC1C(=O)Nc1cccc(F)c1` (stereo not drawn), in assay [1], the cell count came to 446. The inhibition was 5.9% (inactive) in assay [1], 0.8% (inactive) in assay [3], 10.2% (inactive) in assay [7] and 31.8% (inactive) in assay [8]. Further, in assay [2], the inhibition of aggregation was -9.5% (inactive). The results for the nuclei count in assay [2] and in assay [3] were 112% and 116%, respectively. Further, in assay [4], the fluorescence slope is -0.432 (inactive). Also, the NADPH fluorescence slope in assay [5] was -2.5e-05 (inactive). Besides, the slope in assay [6] was 0.00329 (inactive).
